1 molecule from ChEMBL document CHEMBL2218924, “A broad activity screen in support of a chemogenomic map for kinase signalling research and drug discovery” (Biochem J, 2013) can be followed below.

Experiment [1] addresses T1, Ephrin type-A receptor 3 (Homo sapiens) (UniProt P29320).
T1 sequence (whole entry): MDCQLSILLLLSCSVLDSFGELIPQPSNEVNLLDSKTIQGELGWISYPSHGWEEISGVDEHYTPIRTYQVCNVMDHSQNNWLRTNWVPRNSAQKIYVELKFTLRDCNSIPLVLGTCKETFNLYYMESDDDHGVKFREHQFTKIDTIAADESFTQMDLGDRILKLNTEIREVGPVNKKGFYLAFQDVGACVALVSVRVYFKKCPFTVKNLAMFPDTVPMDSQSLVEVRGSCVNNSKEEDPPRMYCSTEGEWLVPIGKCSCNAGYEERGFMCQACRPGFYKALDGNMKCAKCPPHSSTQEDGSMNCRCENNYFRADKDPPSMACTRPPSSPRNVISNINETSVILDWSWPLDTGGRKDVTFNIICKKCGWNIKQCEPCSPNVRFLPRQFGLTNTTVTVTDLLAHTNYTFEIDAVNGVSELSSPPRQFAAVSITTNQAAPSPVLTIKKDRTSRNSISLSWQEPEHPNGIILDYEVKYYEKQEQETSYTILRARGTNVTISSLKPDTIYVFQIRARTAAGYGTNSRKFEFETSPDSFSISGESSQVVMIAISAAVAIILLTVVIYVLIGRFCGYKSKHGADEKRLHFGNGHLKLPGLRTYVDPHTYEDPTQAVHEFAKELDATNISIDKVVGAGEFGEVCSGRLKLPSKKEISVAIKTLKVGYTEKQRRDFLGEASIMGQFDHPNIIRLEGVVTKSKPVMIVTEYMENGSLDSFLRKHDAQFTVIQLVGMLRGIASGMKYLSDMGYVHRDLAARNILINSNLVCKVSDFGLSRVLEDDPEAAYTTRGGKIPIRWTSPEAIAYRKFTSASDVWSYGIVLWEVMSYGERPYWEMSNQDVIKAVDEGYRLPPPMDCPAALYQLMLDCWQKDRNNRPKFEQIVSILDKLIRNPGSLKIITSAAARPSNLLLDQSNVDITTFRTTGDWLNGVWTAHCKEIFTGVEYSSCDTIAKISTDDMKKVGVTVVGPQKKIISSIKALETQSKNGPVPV
To be noted: at 10 µM.

Experiment [2] addresses Ephrin type-A receptor 4 (Homo sapiens) (UniProt P54764). As to conditions: at 1 µM.
Experiment [3] shares this target. As to conditions: at 10 µM.
Experiment [4] concerns the target Ephrin type-A receptor 5 (Homo sapiens) (UniProt P54756). As to conditions: at 1 µM.
For experiment [5] the target is unchanged. To be noted: at 10 µM.
In experiment [6] the target is Ephrin type-A receptor 7 (Homo sapiens) (UniProt Q15375). As to conditions: at 1 µM.
The target is the same in experiment [7]. To be noted: at 10 µM.
Experiment [8] concerns the target T2, Ephrin type-A receptor 8 (Homo sapiens) (UniProt P29322).
T2 sequence (whole entry): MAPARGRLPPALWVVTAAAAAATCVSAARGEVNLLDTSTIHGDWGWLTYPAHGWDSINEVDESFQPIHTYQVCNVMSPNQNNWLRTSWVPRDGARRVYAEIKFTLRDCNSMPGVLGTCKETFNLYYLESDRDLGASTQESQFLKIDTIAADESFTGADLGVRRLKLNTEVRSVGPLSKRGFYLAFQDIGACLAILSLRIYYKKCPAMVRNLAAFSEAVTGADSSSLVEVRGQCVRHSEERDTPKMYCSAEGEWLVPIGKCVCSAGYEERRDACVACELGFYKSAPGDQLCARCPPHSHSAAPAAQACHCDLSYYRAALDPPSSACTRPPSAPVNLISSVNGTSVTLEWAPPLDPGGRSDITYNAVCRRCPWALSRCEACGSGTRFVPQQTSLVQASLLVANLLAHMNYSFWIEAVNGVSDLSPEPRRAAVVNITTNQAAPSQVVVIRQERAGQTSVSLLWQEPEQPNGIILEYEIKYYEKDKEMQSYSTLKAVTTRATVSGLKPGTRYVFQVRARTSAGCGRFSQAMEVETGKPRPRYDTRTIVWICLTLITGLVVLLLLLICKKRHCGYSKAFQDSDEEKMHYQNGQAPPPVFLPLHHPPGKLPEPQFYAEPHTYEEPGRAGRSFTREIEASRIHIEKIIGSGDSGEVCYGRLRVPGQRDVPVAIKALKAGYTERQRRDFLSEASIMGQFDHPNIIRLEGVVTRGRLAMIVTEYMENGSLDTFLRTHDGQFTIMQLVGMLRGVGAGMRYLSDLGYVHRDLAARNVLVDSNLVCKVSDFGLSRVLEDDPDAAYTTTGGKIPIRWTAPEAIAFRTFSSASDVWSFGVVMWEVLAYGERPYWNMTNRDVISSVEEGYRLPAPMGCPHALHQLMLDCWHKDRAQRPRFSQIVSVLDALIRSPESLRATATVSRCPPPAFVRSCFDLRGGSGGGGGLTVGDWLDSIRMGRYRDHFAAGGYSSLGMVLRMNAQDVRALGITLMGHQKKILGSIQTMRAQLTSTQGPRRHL
To be noted: at 1 µM.

Experiment [9] concerns the target T2, Ephrin type-A receptor 8 (Homo sapiens). To be noted: at 10 µM.
Experiment [10] has as its target T3, Ephrin type-B receptor 1 (Homo sapiens) (UniProt P54762).
T3 sequence (whole entry): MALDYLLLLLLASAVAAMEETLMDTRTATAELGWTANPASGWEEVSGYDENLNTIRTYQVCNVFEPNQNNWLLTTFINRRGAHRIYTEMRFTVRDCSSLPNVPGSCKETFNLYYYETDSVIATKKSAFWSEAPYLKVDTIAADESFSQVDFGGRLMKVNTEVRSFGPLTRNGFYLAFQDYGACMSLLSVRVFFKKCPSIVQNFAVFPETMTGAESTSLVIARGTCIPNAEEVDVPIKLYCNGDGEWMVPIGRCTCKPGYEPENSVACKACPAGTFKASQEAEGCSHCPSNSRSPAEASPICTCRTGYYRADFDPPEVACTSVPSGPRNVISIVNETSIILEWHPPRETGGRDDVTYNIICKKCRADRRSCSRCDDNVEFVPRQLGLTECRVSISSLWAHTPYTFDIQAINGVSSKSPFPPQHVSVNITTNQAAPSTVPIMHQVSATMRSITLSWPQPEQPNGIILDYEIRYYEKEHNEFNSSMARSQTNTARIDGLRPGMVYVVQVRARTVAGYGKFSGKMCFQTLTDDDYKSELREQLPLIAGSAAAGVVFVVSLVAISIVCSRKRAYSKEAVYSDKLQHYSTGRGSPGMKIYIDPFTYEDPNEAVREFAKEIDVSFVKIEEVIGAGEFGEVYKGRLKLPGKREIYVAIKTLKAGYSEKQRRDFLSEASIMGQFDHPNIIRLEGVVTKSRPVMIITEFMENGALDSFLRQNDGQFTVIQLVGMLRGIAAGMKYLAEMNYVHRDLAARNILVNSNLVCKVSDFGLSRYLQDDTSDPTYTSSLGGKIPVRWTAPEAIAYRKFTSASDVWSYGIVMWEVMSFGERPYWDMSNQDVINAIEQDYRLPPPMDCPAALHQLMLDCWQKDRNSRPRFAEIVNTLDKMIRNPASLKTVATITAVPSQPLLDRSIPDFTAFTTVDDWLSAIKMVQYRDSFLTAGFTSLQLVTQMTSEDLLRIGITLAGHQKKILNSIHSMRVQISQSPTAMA
As to conditions: at 1 µM.

Ephrin type-A receptor 7 (Homo sapiens), sequence (Q15375 28-998 limits assumed): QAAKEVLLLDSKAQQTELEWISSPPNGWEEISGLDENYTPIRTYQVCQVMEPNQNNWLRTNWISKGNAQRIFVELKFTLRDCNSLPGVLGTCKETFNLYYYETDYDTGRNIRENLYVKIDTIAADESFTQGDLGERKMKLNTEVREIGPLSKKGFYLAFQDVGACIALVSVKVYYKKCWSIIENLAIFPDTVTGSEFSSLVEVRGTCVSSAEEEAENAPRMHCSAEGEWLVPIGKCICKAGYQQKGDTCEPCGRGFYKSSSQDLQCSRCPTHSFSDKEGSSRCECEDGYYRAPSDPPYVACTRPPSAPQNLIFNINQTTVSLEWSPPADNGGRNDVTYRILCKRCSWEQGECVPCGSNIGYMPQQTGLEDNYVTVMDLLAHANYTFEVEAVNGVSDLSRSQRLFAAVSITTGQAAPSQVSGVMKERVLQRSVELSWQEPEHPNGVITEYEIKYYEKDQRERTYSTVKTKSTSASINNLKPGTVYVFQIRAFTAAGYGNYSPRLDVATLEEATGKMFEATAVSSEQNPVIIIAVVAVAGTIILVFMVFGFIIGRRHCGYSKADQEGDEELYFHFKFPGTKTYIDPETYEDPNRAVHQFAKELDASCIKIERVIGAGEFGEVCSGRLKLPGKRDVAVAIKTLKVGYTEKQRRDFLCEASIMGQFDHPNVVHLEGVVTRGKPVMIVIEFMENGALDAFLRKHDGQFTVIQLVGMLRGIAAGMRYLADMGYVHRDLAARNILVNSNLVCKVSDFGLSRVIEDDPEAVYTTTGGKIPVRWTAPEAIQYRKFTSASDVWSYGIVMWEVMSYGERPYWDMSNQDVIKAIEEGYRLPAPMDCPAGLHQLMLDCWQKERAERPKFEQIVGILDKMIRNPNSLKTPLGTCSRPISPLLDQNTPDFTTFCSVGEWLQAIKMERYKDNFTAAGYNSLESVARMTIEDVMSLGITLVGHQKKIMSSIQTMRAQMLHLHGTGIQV
Ephrin type-A receptor 4 (Homo sapiens), sequence (P54764 whole entry): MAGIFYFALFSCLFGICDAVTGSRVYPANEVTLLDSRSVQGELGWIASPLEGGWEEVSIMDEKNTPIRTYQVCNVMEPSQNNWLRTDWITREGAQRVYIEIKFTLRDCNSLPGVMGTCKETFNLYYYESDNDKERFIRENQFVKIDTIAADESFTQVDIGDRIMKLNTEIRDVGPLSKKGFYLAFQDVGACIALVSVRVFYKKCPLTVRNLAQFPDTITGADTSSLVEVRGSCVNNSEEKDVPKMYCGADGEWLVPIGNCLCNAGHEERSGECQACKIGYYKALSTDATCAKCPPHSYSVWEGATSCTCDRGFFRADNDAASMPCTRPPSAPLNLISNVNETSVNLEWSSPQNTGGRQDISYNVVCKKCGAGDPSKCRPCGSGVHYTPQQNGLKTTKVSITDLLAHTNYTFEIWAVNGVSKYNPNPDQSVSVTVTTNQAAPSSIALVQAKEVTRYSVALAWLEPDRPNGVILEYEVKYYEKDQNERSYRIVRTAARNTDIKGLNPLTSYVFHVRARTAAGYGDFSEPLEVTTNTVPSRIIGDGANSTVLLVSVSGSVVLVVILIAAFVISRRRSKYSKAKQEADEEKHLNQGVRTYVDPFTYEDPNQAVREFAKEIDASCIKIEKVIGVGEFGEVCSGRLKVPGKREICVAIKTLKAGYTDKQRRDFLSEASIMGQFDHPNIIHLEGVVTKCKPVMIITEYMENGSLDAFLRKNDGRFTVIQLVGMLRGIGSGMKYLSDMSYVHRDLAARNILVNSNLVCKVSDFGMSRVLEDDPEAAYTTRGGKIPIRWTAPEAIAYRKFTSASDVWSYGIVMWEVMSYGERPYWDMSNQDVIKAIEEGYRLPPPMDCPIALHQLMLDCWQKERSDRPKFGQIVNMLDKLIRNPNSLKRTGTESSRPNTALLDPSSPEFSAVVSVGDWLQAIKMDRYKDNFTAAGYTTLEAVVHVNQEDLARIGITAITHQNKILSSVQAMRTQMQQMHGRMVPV
Ephrin type-A receptor 5 (Homo sapiens), sequence (P54756 whole entry): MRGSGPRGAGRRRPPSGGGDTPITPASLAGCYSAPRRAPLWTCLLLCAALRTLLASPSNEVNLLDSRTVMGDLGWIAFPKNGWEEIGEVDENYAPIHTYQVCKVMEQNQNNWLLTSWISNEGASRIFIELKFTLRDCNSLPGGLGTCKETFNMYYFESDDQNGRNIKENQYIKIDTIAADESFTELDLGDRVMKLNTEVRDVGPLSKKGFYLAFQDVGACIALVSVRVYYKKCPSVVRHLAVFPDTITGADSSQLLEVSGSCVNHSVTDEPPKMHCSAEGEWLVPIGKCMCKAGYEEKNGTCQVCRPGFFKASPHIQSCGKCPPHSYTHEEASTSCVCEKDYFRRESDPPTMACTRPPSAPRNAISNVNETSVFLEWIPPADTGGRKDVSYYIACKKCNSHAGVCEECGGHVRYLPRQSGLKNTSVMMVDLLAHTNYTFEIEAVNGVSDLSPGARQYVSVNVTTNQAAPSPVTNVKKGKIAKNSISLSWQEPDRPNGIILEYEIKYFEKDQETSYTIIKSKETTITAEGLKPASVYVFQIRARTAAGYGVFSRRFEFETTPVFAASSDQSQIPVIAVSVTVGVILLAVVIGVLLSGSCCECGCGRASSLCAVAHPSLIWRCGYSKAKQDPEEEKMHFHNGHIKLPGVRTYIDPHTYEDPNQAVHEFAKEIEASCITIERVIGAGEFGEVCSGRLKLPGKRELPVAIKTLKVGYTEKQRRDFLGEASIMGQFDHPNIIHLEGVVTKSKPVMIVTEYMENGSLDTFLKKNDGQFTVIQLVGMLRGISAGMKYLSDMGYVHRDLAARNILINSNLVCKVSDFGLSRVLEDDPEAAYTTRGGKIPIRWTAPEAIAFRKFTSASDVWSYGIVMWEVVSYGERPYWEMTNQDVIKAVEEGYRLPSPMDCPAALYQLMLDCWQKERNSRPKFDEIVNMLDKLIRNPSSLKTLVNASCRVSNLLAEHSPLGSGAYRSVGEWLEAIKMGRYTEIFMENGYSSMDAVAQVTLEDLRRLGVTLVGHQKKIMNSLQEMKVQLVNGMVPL

With `CO[C@H]1C[C@@H]2CC[C@@H](C)[C@@](O)(O2)C(=O)C(=O)N2CCCC[C@H]2C(=O)O[C@H]([C@H](C)C[C@@H]2CC[C@@H](O)[C@H](OC)C2)CC(=O)[C@H](C)/C=C(\C)[C@@H](O)[C@@H](OC)C(=O)[C@H](C)C[C@H](C)/C=C/C=C/C=C/1C`, the residual activity in [1] turned out to be 129%; in [2] it was 104%; in [3], 100%; in experiment [4], 112%; in experiment [5], 116%; in experiment [6] it was 100%. For the same molecule, the residual activity in [7] amounted to 92%; in [8] it was 96%; in experiment [9], 119%; in experiment [10], 101%.
